Reference: PubChem BioAssay AID720514 (Broad Institute, 2013)
In all, about 2,100 compounds went through this assay and about 300 (14%) were called active. About 2% were inconclusive and are not listed.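 The calls were made as follows: active = every replicate test run called active, with the signal falling and half-maximal concentration within twice the top valid dose; inconclusive = the replicate test runs disagree in their calls; inactive = every test run inactive, including effects in the opposite direction.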 Only a sample is shown. Entries with a potency or affinity are not part of this list.

Assay: reduced cellular PGC1a acetyl-lysine signal – cell-based, cherry-picked samples, dose response (AID 720514);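 also: actives lower the acetylation signal so they count as inhibitors of PGC1a acetylation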
Details: U2OS PGC1a acetylation, AlphaLISA, overnight; series mostly up to 19.5 µM

outcome, inactive:
CN1CCN(C(=O)CSc2nc(-c3cccs3)cc(-c3cccs3)c2C#N)CC1
CC(=O)c1ccc(OCC(=O)OCC(=O)Nc2sccc2C(N)=O)cc1
CCOC(=O)c1c(NC(=O)CSc2cn(CC)c3ccccc23)sc2c1CCC2
CCOC(=O)c1nc(S(C)(=O)=O)ncc1Cl
O=C(c1ccc(NC(=O)C2(c3ccccc3)CCOCC2)cc1)N1CCOCC1
CCOC(=O)c1c(NC(=O)c2ccoc2C)sc2c1CCC2
CC1CCCN(Cc2c(O)ccc3c(=O)c(-c4nc5ccccc5s4)c(N)oc23)C1 (stereo unspecified)
CC(C)NC(=O)NCC[C@H]1CC[C@H](NC(=O)c2ccc(F)cc2)[C@H](CO)O1
Cc1ccccc1S(=O)(=O)NCC[C@@H]1CC[C@H](NC(=O)C2CCOCC2)[C@@H](CO)O1
CCC(C)(CC(=O)O)CC(=O)Nc1cc(C(F)(F)F)cc(C(F)(F)F)c1 (stereo unspecified)
COc1ccc(-c2nc3c(C)cc(Br)cn3c2Cc2ccc(C)cc2)cc1OC
COc1cc(C)c(CN2CCN(S(=O)(=O)c3ccc(Cl)s3)CC2)cc1OC
O=C(CN1CCC(n2nnc3cc(F)ccc32)CC1)Nc1ccc2c(c1)CCC2
CCOC(=O)C1=C[C@@H](C(C)(C)C)N(S(=O)(=O)c2ccc(C)cc2)[C@H]1c1cccc2ccccc12
Cc1ccccc1S(=O)(=O)N[C@@H]1CC[C@@H](CCn2cc(Cc3ccccc3)nn2)O[C@H]1CO
CC(C)(C)C(=O)Nc1sc2c(c1-c1nc3ccccc3[nH]1)CCCC2
CC(Sc1nc2ccccc2s1)C(=O)NC1CCCc2ccccc21 (stereo unspecified)
Cc1ccc(CNC(=O)C2CC(c3ccc([N+](=O)[O-])cc3)=NO2)cc1 (stereo unspecified)
Cc1coc2cc3oc(=O)c(CCC(=O)NC4CC4)c(C)c3cc12
Cc1ccccc1-c1ccc([C@@H]2[C@H](CO)N3CCCCN(C(=O)Nc4cccc(F)c4)C[C@@H]23)cc1
CCOC(=O)c1ccccc1NS(=O)(=O)c1ccc(OCC)cc1
CCOc1ccc(N(C)S(=O)(=O)c2cc(-c3cc(C)no3)ccc2OC)cc1
COc1ccc(NC(=O)CSC2CC(=O)N(c3ccc4c(c3)OCCO4)C2=O)cc1 (stereo unspecified)
CC(C)C(OC(=O)c1cccs1)C(=O)NC1CCCCC1 (stereo unspecified)
COc1ccc(N(C(=O)c2snc(C(N)=O)c2N)C(C(=O)NC2CCCCC2)c2ccc(C)o2)cc1 (stereo unspecified)
COc1ccc(N(C(=O)c2snc(C(N)=O)c2N)C(C(=O)NC2CCCC2)c2ccco2)c(OC)c1 (stereo unspecified)
COc1ccc(N(C(=O)c2snc(C(N)=O)c2N)C(C(=O)NC2CCCCC2)c2ccc(F)cc2)c(OC)c1 (stereo unspecified)
COc1ccc(N(C(=O)c2csnn2)C(C(=O)NC2CCCC2)c2cccs2)cc1 (stereo unspecified)
C[C@@H]1CN([C@H](C)CO)C(=O)c2c(c3ccccc3n2C)-c2ccccc2CO[C@@H]1CN(C)C(=O)c1ccc(F)cc1
Oc1ccc(Nc2nnc(-c3ccc(O)cc3)c3ccccc23)cc1
O=C(CC1SC(=Nc2ccc3c(c2)OCCO3)NC1=O)Nc1ccc(F)cc1F (stereo unspecified)
CCOC(=O)C1=C[C@@H](C(C)(C)C)N(S(=O)(=O)c2ccc(C)cc2)[C@H]1c1ccccc1
CC(C)(C)n1nnnc1CN(Cc1ccc(F)cc1)Cc1ccco1
CCOC(=O)c1c(C)n(C)c2ccc(OCC(O)Cn3nc(C)c(Br)c3C)cc12 (stereo unspecified)
CCOC(=O)c1c(CN2CCN(CC#N)CC2)n(C)c2cc(Br)c(OC)cc12
O=C(NN1c2ccccc2CCc2ccccc21)c1ccccc1Br
CCOCCn1c(CN(Cc2ccccc2)Cc2ccccc2)nc2c1c(=O)n(C)c(=O)n2C
CC(=O)Nc1nonc1-c1nc2ccccc2n1Cc1ccccc1
O=C(COCc1cc(-c2ccc3c(c2)OCO3)on1)Nc1cccnc1
CCOC(=O)CNS(=O)(=O)c1cc(-c2nnc(Nc3ccc4c(c3)OCO4)c3ccccc23)ccc1C
O=C(COc1ccc([N+](=O)[O-])cc1)Nc1ccc(C(=O)NCc2cccnc2)cc1
CCOC(=O)C(NC(=O)c1ccccc1OCC)(Nc1ncccn1)C(F)(F)F (stereo unspecified)
Cc1c(C(=O)OCC(=O)c2c(N)n(CC(C)C)c(=O)n(C)c2=O)oc2ccccc12
Cc1ccc(S(=O)(=O)N2CCN(S(=O)(=O)c3ccc(C)cc3)C2c2ccccc2)cc1
COc1ccc(C2N(S(=O)(=O)c3ccccc3)CCN2S(=O)(=O)c2ccc(C)cc2)cc1 (stereo unspecified)
COc1ccc(C(CNC(=O)c2cccc(N(C)C)c2)N2CCCC2)cc1 (stereo unspecified)
O=C(NCc1cccs1)c1ccc(Cl)c(S(=O)(=O)N2CCCC2)c1
C[C@@H]1CN([C@H](C)CO)C(=O)c2c(c3ccccc3n2C)-c2ccccc2CO[C@@H]1CN(C)C(=O)[C@H](C)c1ccccc1
COc1cc(CNC(=O)c2cc(-c3cc(C)cc(F)c3)n[nH]2)cc(OC)c1
Cc1ccc(NC(=O)c2c(C(F)(F)F)nn(C)c2SCc2ccc(Cl)cc2)cc1C
CC(=O)Nc1cc(C(=O)OCc2cccc([N+](=O)[O-])c2)ccc1C
O=C(Nc1c(F)cccc1F)c1ccc(-n2cncn2)nc1
CC(C)(C)c1ccc(C(=O)Nc2ccc(C(=O)NCc3cccnc3)cc2)cc1
Cc1ccc(C(=O)c2c[nH]c(C(=O)NCc3cccnc3)c2)cc1
CCO[C@H]1OC(C(=O)N2CCCCCCC2)=C[C@@H](C2CCCCC2)[C@@H]1CCCO
Cc1cc(=O)oc2cc(OCC(=O)OCC(=O)Nc3ccccc3F)ccc12
C[C@@H]1CN([C@@H](C)CO)C(=O)c2c(c3ccccc3n2C)-c2ccccc2CO[C@@H]1CN(C)C(=O)c1ccccc1
C[C@@H]1CN([C@H](C)CO)C(=O)c2c(c3ccccc3n2C)-c2ccccc2CO[C@@H]1CN(C)C(=O)c1ccccc1
CC(C)c1ccc(NC(=O)c2ccc3c(c2)CCN3S(C)(=O)=O)cc1
COc1ccc(NC(=O)N(C)C[C@H]2OCc3ccccc3-c3c(n(C)c4ccccc34)C(=O)N([C@@H](C)CO)C[C@H]2C)c(OC)c1
COc1ccc(C#Cc2cnc3c(c2)C(=O)N([C@H](C)CO)C[C@H](C)[C@H](CN(C)S(=O)(=O)c2cccs2)O3)cc1OC
COc1ccc(-c2cnc3c(c2)C(=O)N([C@H](C)CO)C[C@@H](C)[C@H](CN(C)C(=O)C2CCC2)O3)cc1
COc1ccc(C#Cc2cnc3c(c2)C(=O)N([C@H](C)CO)C[C@H](C)[C@H](CN(C)S(=O)(=O)c2cccc(F)c2)O3)cc1OC
O=C(Nc1ccc(-c2noc(-c3cccs3)n2)cc1)c1cccnc1
CCOC(=S)SCC(=O)Nc1nc(C)c(C)s1
CC(=O)n1cc([C@@H]2C=C(C(=O)Nc3ccccc3)O[C@H](OCc3ccc(CO)cc3)C2)c2ccccc21
Cc1cc(C(=O)NNS(=O)(=O)c2ccccc2C(F)(F)F)nn1C(C)(C)C
C[C@@H]1CN([C@@H](C)CO)C(=O)c2c(c3ccccc3n2C)-c2ccccc2CO[C@@H]1CN(C)C(=O)Nc1ccccc1C(F)(F)F
COc1cccc(S(=O)(=O)N(C)C[C@@H]2Oc3cc(C4=CCCC4)ccc3S(=O)(=O)N([C@H](C)CO)C[C@@H]2C)c1
O=C(NC(Nc1cc(C(F)(F)F)ccc1Cl)C(=O)c1ccccc1)c1ccccc1 (stereo unspecified)
CCN(CC)CCNC(=O)c1ccc2c(c1NCCO)C(=O)c1ccccc1C2=O
CCCCn1c(CN(Cc2ccccc2)Cc2ccccc2)nc2c1c(=O)n(C)c(=O)n2C
CN1Cc2c(N3CCOCC3)nc3sc(C(=O)c4ccc(Br)cc4)c(N)c3c2CC1(C)C
O=C(c1ccccc1)C(O)(Cc1ccccc1)c1ccccc1 (stereo unspecified)
COc1ccc(S(=O)(=O)N2CCOCC2)cc1NC(=O)CCNC(=O)c1ccc([N+](=O)[O-])cc1
CC1CCN(S(=O)(=O)c2ccc(NC(=O)c3ccccc3F)cc2)CC1
CCOC(=O)C1=CC[C@@H](c2ccc(OC)cc2)N(S(=O)(=O)c2ccc(C)cc2)[C@H]1CC
CN(C(=O)C1CC1)C1CCS(=O)(=O)C1 (stereo unspecified)
CCOc1ccccc1NC(=O)CSc1cn[nH]n1
O=S1(=O)CCOC[C@H](CC2CCCCC2)N1Cc1ccc(F)cc1
COc1ccc([C@H]2/C=C\CN(S(=O)(=O)/C=C/c3ccccc3)[C@@H](C)C(=O)N2Cc2ccc(F)cc2)cc1
Cc1ccc(CN(CC(O)COc2cccc3[nH]cc(C)c23)C(C)(C)C)cc1 (stereo unspecified)
C#CCN1[C@H](/C=C/C2CC2)[C@H](Cc2ccccc2)OC(=O)[C@@H]1[C@@H]1N[C@@H](C(=O)OC)C(C)(C)S1
CCCN(CCC)CCNC(=O)c1cc2c(=O)n(CC)c3ccccc3c2s1
COc1ccc(S(=O)(=O)N2CCOCC2)cc1NC(=O)CCNC(=O)c1ccc(Cl)cc1
C[C@H]1CN([C@@H](C)CO)C(=O)c2cc(/C=C/c3ccccc3)cnc2O[C@H]1CN(C)C(=O)CN(C)C
Cc1ccccc1-c1ccc2c(c1)O[C@H](CN(C)Cc1ccncc1)[C@@H](C)CN([C@@H](C)CO)S2(=O)=O
CC(C)C#Cc1cnc2c(c1)C(=O)N([C@@H](C)CO)C[C@@H](C)[C@@H](CN(C)C(=O)c1ccccn1)O2
C[C@@H]1CN([C@@H](C)CO)C(=O)c2cc(C#CC3CCCC3)cnc2O[C@H]1CN(C)C(=O)Nc1ccccc1
COc1ccc(S(=O)(=O)N(C)C[C@H]2Oc3cc(C4=CCCC4)ccc3S(=O)(=O)N([C@H](C)CO)C[C@@H]2C)cc1
C[C@H](CO)N1C[C@H](C)[C@H](CN(C)Cc2ccc(C(=O)O)cc2)Oc2ncc(-c3ccccc3)cc2C1=O
